About 83,000 compounds went through this panel and 20% of them were active in at least one assay; those are over-represented in the sample as a whole.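 Treatment: one concentration, 48 hours, 96-well format. Scoring: percent growth, with anything below 10 considered active.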 Activity calls are given as the source filed them.
The compounds below were run on CCRF-CEM leukemia (assay: NCI-60 one-dose screen, 48 h (100 = growth as untreated, 0 = no growth, -100 = all killed)). Details: 10 µM unless noted.
Method: Growth inhibition of the CCRF-CEM human tumor cell line is measured as a screen for anti-cancer activity. Cells are grown in 96 well plates and exposed to the test compound for 48 hours. Compounds are tested at a single concentration, which is 10^-5 M for most compounds. The reported endpoint is percent growth (GI% or GIPRCNT), where numbers from 0 - 100% represent growth inhibition, and numbers from -100% - 0 represent cell death. For example, a value of 40 represents 60% growth inhibition. A value of 0 means no net growth occurred over the course of the experiment. A value of -40 indicates 40% of cells at the beginning of the experiment died by the end of the experiment. A value of -100 means all cells are dead at the end of the experiment.
NCI-60 Human Tumor Cell Lines Screen was performed using the standard one-dose NCI protocol, which is described in more detail at https://dtp.cancer.gov/discovery_development/nci-60/default.htm.
Compounds with GIPRCNT values below 10 were considered active. Activity score was based on GIPRCNT using the following formula: […]
Score is 0 for GIPRCNT values of 100 or above, 50 for GIPRCNT values of 0, and 100 for GIPRCNT values of -100.

Row | Compound | growth
1 | Clc1ccc(Nc2nnc(CNc3ccccc3)c3ccccc23)cc1 | 12.4% (inactive)
2 | Brc1ccc(Nc2nc(Nc3cnc4ccccc4c3)c3[nH]cnc3n2)cc1 | 60.6% (inactive)
3 | CNC(=O)c1cc(Oc2ccc3c(c2)sc2nc(-c4ccc(Cl)c(C(F)(F)F)c4)cn23)ccn1 | 47.4% (inactive)
4 | O=c1cc(CNc2cc(F)cc(F)c2)c2ccc(I)cc2[nH]1 | 14.8% (inactive)
5 | Fc1cc2[nH]ncc2c2c3c(c(-c4cn[nH]c4C(F)(F)F)nc12)CCCC3 | 1.34% (active)
6 | CCOC(=O)/C=C1\S/C(=N\Nc2cc(=O)[nH]c3ccc(Br)cc23)N(c2ccccc2)C1=O | 10.5% (inactive)
7 | C[N+]1=C(/C=C/c2ccccc2Cl)C(C)(C)c2ccccc21 | 47.1% (inactive)
8 | COc1ccc(OC)c(Nc2nnc(-c3cc(OC)c(OC)c(OC)c3)o2)c1 | 121% (inactive)
9 | Cc1ccc2c(c1)nc(C)n2-c1ncnc2c1CC(C)c1cc(O)ccc1N2C (stereo not given) | 9.39% (active)
10 | COC12C=C/C(=C(/C(=O)OCc3csc(SC)n3)C(=O)CCCCCCCCC3(OC)C=C/C(=C(/C(=O)OCc4cnc(SC)s4)C(=O)CCCCCCCC1)O3)O2 (stereo not given) | 14.6% (inactive)
11 | Cc1ncc(C(=O)Nc2ccc(CN3CCN(C)CC3)c(C(F)(F)F)c2)cc1C#Cc1cnc(N)c2ccc(C#N)cc12 | 3.7% (active)
12 | COc1cc(Cc2cc(-c3ccccc3)nn(Cc3ccccc3)c2=O)cc(OC)c1OC | 34.8% (inactive)
13 | O=C(/C=C/c1ccccc1)N(C1CCCCC1)C1CCCCC1 | 79.6% (inactive)
14 | Cc1cc(O)c(=O)cc2c1C[C@H]1CC(C)(C)/C=C/C[C@]3(C)Oc4cc(=O)c(O)cc(C)c4C[C@H]3C[C@H](O)[C@@]1(C)O2 | 9.98% (active)
15 | Cc1ccc2c(/C=C/C(=O)c3cc(CN4CCOCC4)c(O)c4nc(C)ccc34)cc(CN3CCOCC3)c(O)c2n1 | 3.28% (active)
16 | CCCCCc1ccc(S(=O)(=O)Nc2cc(-c3csc(NC(C)=O)n3)ccc2N2CCN(C)CC2)cc1 | 29.8% (inactive)
17 | CN(C)/C(N)=N/N=C(\c1ccccc1)c1ccccn1 | 81.4% (inactive)
18 | COc1ccc(CN2C(=O)OC(C)(COC(C)=O)C2=O)cc1 (stereo not given) | 99.5% (inactive)
19 | Cc1ccc(C(=O)c2ccc(CC(=O)N/N=C/c3cccc(O)c3O)n2C)cc1 | 13.1% (inactive)
20 | CC(C)=CC(=O)N[C@H]1CC[C@]2(C)C3CC[C@]4(C)C(C(C)N(C)C)=CCC4C3CCC2[C@H]1O (stereo not given in full) | 13.4% (inactive)

Row | Compound | growth
21 | O=C(Nc1ccccc1O)c1ccc(CNc2ccnc(C(F)(F)F)c2)cc1 | -8.29% (active)
22 | COc1cc(/C=C/C(=O)N2CCN(C(=O)c3cc(OC)c(OC)c(OC)c3)CC2)ccc1OCCCOc1cc2c(cc1OC)C(=O)N1CCC[C@H]1C=N2 | -1.17% (active)
23 | c1cc(OCCN2CCCCCC2)ccc1CNc1ccc2nc(CCC3CCCCC3)[nH]c2c1 | 29.5% (inactive)
24 | CC1(C)CC(=O)C2=C(C1)C(c1ccc(Cl)cc1)n1ncc(C#N)c1N2 (stereo not given) | 98.4% (inactive)
25 | COCCn1cc(-c2nc(-c3c[nH]c4ncccc34)cs2)c2ccccc21 | 56.6% (inactive)
26 | Cc1nc2sc(C(=O)Nc3ccccn3)c(N)c2cc1C(C)O (stereo not given) | 49.6% (inactive)
27 | COc1cc(-c2cc(-c3ccc(Nc4nc(Nc5ccc(Cl)cc5)nc(Nc5ccc(Cl)cc5)n4)cc3)no2)cc(OC)c1OC | -5.88% (active)
28 | CC/C(=C(\c1ccc(Cl)cc1)c1ccc(OCCN2CCCCC2)cc1)c1ccc(O)cc1 | 23.1% (inactive)
29 | COc1cccc(CNc2c3ccccc3nc3ccccc23)c1OC | 39.5% (inactive)
30 | NS(=O)(=O)c1ccc(C(=O)N=Nc2c(O)[nH]c3ccc(Cl)cc23)cc1 | 99.7% (inactive)
31 | O=C1C=CC2(O)OC/C(=C\c3ccccc3)C(O)=C2C1=O (stereo not given) | 2.55% (active)
32 | Cc1[nH]n(-c2cccc(Cl)c2)c(=O)c1/C=C1\C=c2ccccc2=CC1=O | 36.3% (inactive)
33 | CCOC(=O)CNC1=C(Cl)C(=O)N(Cc2ccc(Cl)cc2)C1=O | 102% (inactive)
34 | CC(C)c1ccc2c(c1)CC[C@H]1[C@](C)(C(=O)OCC#CCN3CCCC3)CCC[C@]21C | 6.39% (active)
35 | Nc1c(Br)cc2c(c1Br)Cc1cc([N+](=O)[O-])ccc1-2 | 95.7% (inactive)
36 | CN(C)c1ccc(/C=C2\C=C(c3nc4ccccc4s3)OC2=O)cc1 | 99% (inactive)
37 | Cc1ccc(C2CC(c3cccc(Nc4ccncc4)c3)=Nc3c(N)nc(N)nc3N2)cc1 (stereo not given) | 33.9% (inactive)
38 | CCN(CC)CCOc1ccc(/C(=C(\C)Cc2ccc(OC)cc2)c2ccc(OC(=O)NCc3ccccc3)cc2)cc1 | 23.1% (inactive)
39 | O=S(=O)(Nc1cc(Sc2nc3ccccc3s2)c(O)c2ccccc12)c1ccc2ccccc2c1 | 67.7% (inactive)
40 | N#Cc1ccccc1-c1ccc(CN2C(=O)S/C(=C\c3ccc(Br)cc3)C2=O)cc1 | 100% (inactive)
